# The source made the active and inactive calls.
# Columns and labels:
# [1] = system: Plasmodium falciparum Sir2 (PF13_0152, Sir2A); test: Plasmodium falciparum Sir2A binding compounds – biochemical, small-molecule microarray, 635 nm fluorescence, primary screen (AID 1098); details: fluorescence 635 nm, higher = more signal;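 note: score merges spot fluorescence intensity with its signal-to-noise ratio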
# [2] = probe aDKK1 binding to arrayed compounds – biochemical, biotinylated probe, 635/667 nm fluorescence, primary screen (AID 1099); details: small-molecule microarray, higher = more signal;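 note: score merges 667nm spot fluorescence with signal to noise across triplicate slides; reference of the scale not given here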
# [3] = probe aCHRDL2 binding to arrayed compounds – biochemical, biotinylated probe, 635/667 nm fluorescence, primary screen (AID 1100); details: small-molecule microarray, higher = more signal
# [4] = change in splice reporter luminescence, either direction, cell-based, HEK293, spliceosome inhibition project, primary screen (AID 1101); details: HEK293 splicing luciferase reporter, 24 h, higher = more signal, called active from +8 up or from −8 down;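 note: HEK293 cells carrying a splicing-competent luciferase reporter gene; test concentration not given here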
# [5] = target: Fibroblast growth factor 10 (Homo sapiens) (UniProt O15520); test: compounds binding fibroblast growth factor 10 – biochemical, small-molecule microarray, 635 nm fluorescence, primary screen (AID 1102); details: FGF10 binding, fluorescence 635 nm, higher = more signal
# [6] = system: glycogen synthase kinase-3 (GSK3A per assay name; protocol says GSK3B); test: compounds binding glycogen synthase kinase-3 – biochemical, small-molecule microarray, 635 nm fluorescence, GSK3A, primary screen (AID 1103); details: fluorescence 635 nm, higher = more signal; note: the record names both GSK3A and GSK3B
# [7] = target: Epidermal growth factor receptor (Homo sapiens) (UniProt P00533); test: compounds binding epidermal growth factor receptor – biochemical, small-molecule microarray, 635 nm fluorescence, primary screen (AID 1104); details: EGFR binding, higher = more signal;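 note: score merges 667 nm emission intensity with spot signal to noise over triplicate slides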
# [8] = target: Follistatin-related protein 3 (Homo sapiens) (UniProt O95633); test: compounds binding follistatin-related protein 3 – biochemical, small-molecule microarray, 635 nm fluorescence, primary screen (AID 1105); details: FSTL3 binding, higher = more signal;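 note: score merges emission near 667 nm and signal to noise per printed spot across three slides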
# [9] = target: Dickkopf-related protein 1 (Homo sapiens) (UniProt O94907); test: small molecules binding DKK1 protein – biochemical, small-molecule microarray, 635 nm fluorescence scan, primary screen (AID 1106); details: higher = more signal;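 note: score merges emission near 667 nm with signal to noise over three replicate slides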
# [10] = system: Inhibin beta A chain (activin A); test: small molecules binding activin A – biochemical, small-molecule microarray, 635 nm fluorescence scan, primary screen (AID 1107); details: INHBA, higher = more signal;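 note: mouse activin A protein probed at 4.33 µg/mL on printed slides; score merges bound-protein fluorescence near 667 nm with spot signal-to-noise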
# Chain of Follistatin-related protein 3 (Homo sapiens) (O95633 whole entry, looked up): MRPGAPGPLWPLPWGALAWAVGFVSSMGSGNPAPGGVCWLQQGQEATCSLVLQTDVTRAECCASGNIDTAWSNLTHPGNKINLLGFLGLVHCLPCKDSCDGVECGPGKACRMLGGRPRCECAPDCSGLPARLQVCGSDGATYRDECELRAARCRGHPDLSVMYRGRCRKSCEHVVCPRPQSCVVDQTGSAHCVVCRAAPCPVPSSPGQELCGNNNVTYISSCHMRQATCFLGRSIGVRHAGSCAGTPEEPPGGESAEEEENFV
# Chain of Fibroblast growth factor 10 (Homo sapiens) (O15520 whole entry, looked up): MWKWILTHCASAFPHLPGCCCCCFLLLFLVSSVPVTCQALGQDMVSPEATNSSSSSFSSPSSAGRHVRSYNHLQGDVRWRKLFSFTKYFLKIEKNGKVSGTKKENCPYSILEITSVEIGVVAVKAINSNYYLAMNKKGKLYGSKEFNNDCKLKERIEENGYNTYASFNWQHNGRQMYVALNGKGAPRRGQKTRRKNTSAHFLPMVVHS
# Chain of Epidermal growth factor receptor (Homo sapiens) (P00533 whole entry, looked up): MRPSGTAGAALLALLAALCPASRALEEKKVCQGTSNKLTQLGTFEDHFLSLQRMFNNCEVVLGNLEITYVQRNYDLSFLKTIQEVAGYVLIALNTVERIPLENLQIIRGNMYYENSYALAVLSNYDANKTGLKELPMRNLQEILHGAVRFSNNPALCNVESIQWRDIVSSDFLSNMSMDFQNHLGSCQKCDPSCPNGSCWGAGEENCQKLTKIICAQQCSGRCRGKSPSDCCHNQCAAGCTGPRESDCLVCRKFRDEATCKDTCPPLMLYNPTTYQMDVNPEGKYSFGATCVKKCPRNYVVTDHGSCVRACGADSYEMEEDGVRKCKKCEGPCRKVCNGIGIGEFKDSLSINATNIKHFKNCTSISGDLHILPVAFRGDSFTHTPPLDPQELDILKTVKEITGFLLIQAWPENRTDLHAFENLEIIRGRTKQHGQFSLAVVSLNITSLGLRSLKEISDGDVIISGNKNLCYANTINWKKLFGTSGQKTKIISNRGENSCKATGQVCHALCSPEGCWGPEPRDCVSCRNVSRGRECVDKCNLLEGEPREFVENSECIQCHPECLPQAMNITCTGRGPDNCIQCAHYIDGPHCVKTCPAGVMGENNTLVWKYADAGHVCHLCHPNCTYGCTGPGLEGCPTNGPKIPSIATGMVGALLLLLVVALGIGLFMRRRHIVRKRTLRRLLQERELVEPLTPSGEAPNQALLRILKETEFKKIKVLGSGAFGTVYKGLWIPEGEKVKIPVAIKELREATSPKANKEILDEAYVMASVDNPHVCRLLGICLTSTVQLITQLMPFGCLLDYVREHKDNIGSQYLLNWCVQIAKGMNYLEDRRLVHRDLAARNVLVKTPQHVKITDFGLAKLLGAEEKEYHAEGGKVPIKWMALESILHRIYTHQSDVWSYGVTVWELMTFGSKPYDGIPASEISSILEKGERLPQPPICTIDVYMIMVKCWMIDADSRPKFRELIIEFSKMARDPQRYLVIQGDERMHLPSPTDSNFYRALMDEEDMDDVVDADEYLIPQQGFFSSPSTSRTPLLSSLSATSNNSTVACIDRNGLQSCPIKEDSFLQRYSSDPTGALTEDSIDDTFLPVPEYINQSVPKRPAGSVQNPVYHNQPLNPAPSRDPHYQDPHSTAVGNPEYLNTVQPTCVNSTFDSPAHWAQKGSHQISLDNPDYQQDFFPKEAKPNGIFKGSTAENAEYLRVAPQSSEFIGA
# Chain of Dickkopf-related protein 1 (Homo sapiens) (O94907 whole entry, looked up): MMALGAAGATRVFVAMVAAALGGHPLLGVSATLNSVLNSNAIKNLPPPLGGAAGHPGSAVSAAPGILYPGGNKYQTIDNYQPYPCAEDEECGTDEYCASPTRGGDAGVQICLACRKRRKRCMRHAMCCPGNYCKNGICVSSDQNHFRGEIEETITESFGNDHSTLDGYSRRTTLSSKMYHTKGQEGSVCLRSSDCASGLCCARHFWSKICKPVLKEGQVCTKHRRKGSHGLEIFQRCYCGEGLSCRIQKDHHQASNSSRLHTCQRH
SMILES,composite z-score [1],composite z-score [2],composite z-score [3],z-score [4],composite z-score [5],composite z-score [6],composite z-score [7],composite z-score [8],composite z-score [9],composite z-score [10]
O=C1[C@@H]2[C@@H](CC(COc3ccccc3)=C([C@H](O)CCc3ccccc3)[C@@H]2CO)C(=O)N1Cc1ccccc1,0.764,-0.0833,-0.264,0.187 (inactive),0.408,-0.0949,0.256,0.679,0.286,0.343
CC1CC/C=C\[C@H]2OC34C=CCN(C(C)(C)C)C(=O)[C@H]3N(CCCO)C(=O)[C@@H]4C2C(=O)O1 (stereo not given in full),0.28,-0.107,0.4,0.964 (inactive),-0.0987,-0.592,-0.927,-0.943,-0.863,0.406
CC(C)=CCCC(C)=CC(O)C1C=CC2C(=O)NC(=O)C2N1Nc1ccccn1 (stereo not given),1.52,0.0536,-0.319,-0.121 (inactive),1.46,1.29,1.68,1.55,1.76,1.6
C=C(COC)C(=O)CC[C@@H](OC(=O)c1ccccc1-c1ccccc1C(=O)O)c1ccc(OCCO)cc1,0.398,-0.321,0.0721,0.833 (inactive),0.983,-0.278,-0.487,0.684,0.0668,1.08
COC(=O)[C@@]1(Cc2ccc(OC)cc2)[C@H]2c3cc(C(=O)N4CCCC4)n(Cc4ccc(C(F)(F)F)nc4)c3C[C@H]2CN1C(=O)c1ccccc1,1.27,0.0202,0.872,-4.53 (inactive),0.69,-0.478,0.282,0.11,-0.301,0.918
C=CCC(OC(C)=O)[C@@H]1[C@@H](N(Cc2ccc(-c3ccccc3)cc2)C(=O)c2cccc3ccccc23)c2cc(OCCCO)ccc2N1C(=O)Cc1ccc(OC)cc1 (stereo not given in full),0.057,0.267,0.516,-0.149 (inactive),0.345,-0.102,0.0253,0.13,-0.113,1.37
CN1C(=O)C2C=CC(C(O)c3ccc(-c4ccccc4)s3)N(NC(=O)OC(C)(C)C)C2C1=O (stereo not given),0.871,0.625,1.04,2.11 (inactive),0.171,0.484,0.609,1.02,0.207,0.86
CCOC(=O)C[C@H]1[C@H](OC(=O)c2cc3ccccc3oc2=O)[C@@H](NC(=O)CC(C)C)c2cc(OCCCO)ccc2N1C(=O)Cc1ccc(OC)cc1,0.621,-0.283,-0.309,-0.339 (inactive),0.942,0.523,0.145,0.91,0.481,-0.0372
C=CCC(OC(C)=O)[C@@H]1[C@@H](N(Cc2ccc(-c3cccc(C(F)(F)F)c3)o2)C(=O)c2ccc(-c3ccccc3)cc2)c2cc(OCCCO)ccc2N1C(=O)c1ccc2ccccc2c1 (stereo not given in full),0.194,-0.151,0.397,0.697 (inactive),0.225,0.099,0.1,0.695,0.15,1.22
O=C1O[C@@H](c2ccccc2)[C@@H](c2ccccc2)N2[C@@H](c3ccc(OCCO)cc3)[C@]3(C(=O)Nc4ccc(C#CC5(O)CCCCCC5)cc43)[C@@H](C(=O)O)[C@H]12,1.46,0.623,0.457,-0.702 (inactive),0.372,0.995,0.146,0.401,-0.0236,0.2
CCCC=C(CCC)[C@@H](NC(=O)OCC(C)C)c1ccc(C(=O)OC)cc1,0.458,-0.315,-0.411,-2.36 (inactive),0.674,0.788,0.471,0.414,0.85,-0.155
COC(=O)C1=CC(CCCO)=CC(c2cccs2)N(Cc2cc3c(cc2Br)OCO3)C=C1C(=O)OC (stereo not given),1.53,0.718,0.628,-0.478 (inactive),1.17,1.3,0.511,0.908,0.166,1.01
COc1ccc(C(O)C2C=CC3C(=O)N(c4ccccc4)C(=O)C3N2Nc2ccc(C#N)cc2)cc1OCc1ccccc1 (stereo not given),1.09,1.31,1.42,0.471 (inactive),0.372,0.564,0.0706,0.727,-0.463,0.898
COC(=O)C(CC#Cc1ccc2c(c1)[C@]1(C(=O)N2)[C@H](c2ccc(OCCO)cc2)N2[C@H](c3ccccc3)[C@H](c3ccccc3)OC(=O)[C@H]2[C@@H]1C(=O)N1CCCCCCC1)C(=O)OC,1.8,2.65,1.3,0.191 (inactive),1.18,1.37,1.64,1.63,2.14,1.64
C=C(CCCC)/C(=C/C[C@H](OC(=O)c1ccncc1)c1ccc(OCCO)cc1)c1cnc2ccccc2c1,1.47,-0.107,0.164,-0.0197 (inactive),0.898,0.829,0.776,1.45,0.768,1.36
O=C1C=C(c2ccccc2)C(=O)C2=C1CC([C@H]1Oc3ccccc3S(=O)(=O)N3CCC[C@@H]13)=CC2,-0.365,-0.191,-0.569,-2.32 (inactive),0.0925,-0.009,0.0548,-0.365,0.155,0.718

SMILES,composite z-score [1],composite z-score [2],composite z-score [3],z-score [4],composite z-score [5],composite z-score [6],composite z-score [7],composite z-score [8],composite z-score [9],composite z-score [10]
O=C(NCC(O)CO)[C@@]1(CCS(=O)(=O)c2ccccc2)N=C(c2ccc(OCCCO)cc2)O[C@H]1c1ccccc1 (stereo not given in full),1.11,1.27,0.985,-0.809 (inactive),0.303,0.235,-0.928,-0.555,-1.1,0.801
C=CCOC(=O)[C@H]1[C@@H]2C(=O)O[C@@H](c3ccccc3)[C@@H](c3ccccc3)N2[C@@H](c2ccc(OCCOC(=O)[C@@H]3C[C@@H]4C(=O)N[C@@H](CCCCNC(C)=O)C(=O)N4[C@@H]3c3cccc(OCCO)c3)cc2)[C@]12C(=O)Nc1ccccc12,1.43,0.171,0.042,0.736 (inactive),0.794,1.32,0.793,0.726,0.698,0.239
O=C(NCCN1CCOCC1)[C@@H]1c2ccccc2C(=O)N(Cc2ccccc2C(F)(F)F)[C@H]1c1ccc(CO)cc1,0.99,-0.745,-0.31,-0.422 (inactive),-0.393,0.0726,-1.11,-0.708,-1.28,-0.735
O=C1O[C@@H](c2ccccc2)[C@@H](c2ccccc2)N2[C@@H](c3ccc(OCCO)cc3)[C@]3(C(=O)Nc4ccc(C#CC5(O)CCCCCC5)cc43)[C@@H](C(=O)Nc3nc4ccccc4s3)[C@H]12,0.943,0.552,0.662,-0.102 (inactive),1.39,1.31,0.533,1.38,0.553,0.541
CC(C)=CCCC(C)=CC(O)C1C=CC2C(=O)NC(=O)C2N1Nc1ccc(Cl)cc1Cl (stereo not given),0.44,0.34,0.992,1.22 (inactive),0.499,0.0742,0.542,1.1,0.153,1.44
COc1ccccc1CN1C(=O)c2ccccc2[C@](Cc2ccccc2I)(C(=O)NCC(C)C)[C@@H]1c1ccc(CO)cc1,1.66,0.736,1.01,0.0236 (inactive),-0.0272,-0.0773,-1.19,-0.408,-1.27,-0.316
Cc1ccc(F)cc1S(=O)(=O)N[C@H]1CCN(Cc2ccc(OC(C)C)cc2)C1,1.23,-0.322,-0.747,-0.24 (inactive),0.44,0.0619,-0.437,0.195,0.577,-0.22
COc1ccc(C(O)C2C=CC3C(=O)N(c4ccccc4)C(=O)C3N2Nc2ccc([N+](=O)[O-])cc2)c2ccccc12 (stereo not given),1.2,0.662,0.88,-0.707 (inactive),0.981,1.32,0.385,1,0.226,0.642
CCOC(=O)C[C@H]1[C@H](OC(=O)Cc2ccc3c(c2)OCO3)[C@@H](NC(=O)Cc2ccc(OC)cc2)c2cc(OCCCO)ccc2N1C(=O)Cc1ccc(OC)cc1,0.132,-0.0514,-0.178,-2.07 (inactive),0.205,0.157,-0.141,0.0597,-0.141,0.177
CC(C)=CCCC=C(C)C(O)C1C=CC2C(=O)N(c3ccccc3)C(=O)C2N1Nc1ccc(C#N)cc1 (stereo not given),0.669,0.473,0.722,-0.403 (inactive),0.569,1.3,0.411,1.29,0.0902,1.16
CN1C(=O)[C@@H]2[C@@H](CC(COc3ccccc3)=C3[C@@H](CCc4ccccc4)OB(O)C[C@@H]32)C1=O,1.11,-0.003,0.0414,0.341 (inactive),0.311,-0.557,-0.133,0.128,0.109,0.515
N#Cc1ccc(NN2C(C(O)C3CC=CCC3)C=CC3C(=O)N(c4ccccc4)C(=O)C32)cc1 (stereo not given),0.602,0.417,0.728,1.6 (inactive),1.09,0.79,1.44,1.38,-0.141,1.25
CCCC[C@H]1OB(O)C[C@H]2C1=C(COc1ccccc1)C[C@H]1C(=O)C=CC(=O)[C@H]12,0.268,1.07,-0.56,-0.171 (inactive),0.638,0.474,0.286,1.02,0.966,0.825
C=CCC(OC(C)=O)[C@@H]1[C@@H](N(Cc2cccc3ccccc23)C(=O)Cc2ccc(OC)cc2)c2cc(OCCCO)ccc2N1C(=O)c1ccc2ccccc2c1 (stereo not given in full),0.0596,0.0644,0.256,-1.68 (inactive),0.045,-0.344,0.0359,0.627,0.234,1.35
O=C1NC(=O)C2C1C=CC(C(O)c1ccc(B(O)O)cc1)N2Nc1ccc(Cl)cc1Cl (stereo not given),0.46,0.704,0.326,0.379 (inactive),0.0671,-0.0838,-0.174,0.317,-0.414,0.948
COCC(=C=CC[C@H](O)c1ccccc1OCCO)C[C@H](O)COCc1ccccc1,1.54,0.132,-0.316,-0.111 (inactive),1.49,0.342,0.335,0.3,-0.06,0.627

# Reference: PubChem BioAssay
